# WRN helicase inh: qHTS for Inhibitors of WRN Helicase; 360,000 compounds, 0.46% hits; Bifunctional 3'-5' exonuclease/ATP-dependent helicase WRN (Homo sapiens), Q14191; AID 651768, 2012; Potency, µM (series often up to 114 µM), without a hit: top-dose activity change, negative = inhibition, most hits filed as inhibitors; WRN helicase unwinding, fluorescent forked duplex, kinetic; further: on the % scale 0 is the no-effect control and ±100 the full control effect; nearly all actives have a fitted effect of over 55% in size
#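 Kinetic fluorescence helicase assay: unwinding of a quenched forked DNA duplex (100 nM final) with 2 mM ATP final raises red fluorescence (525/598 nm). Compounds sat 15 min at room temperature with 20 nM WRN beforehand.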
# POLK inh: qHTS for Inhibitors of Polymerase Kappa; DNA polymerase kappa (Homo sapiens), Q9UBT6; purified Pol kappa, fluorescent DNA synthesis assay, 10 min; Potency, µM (top dose mostly 107 µM), without a hit: at the top dose activity, negative = inhibition, most hits filed as inhibitors; 400,000 compounds, 0.53% hits; AID 588579, 2011; further: on the % scale 0 is the no-effect control and ±100 the full control effect
#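 Here, compound and 10 nM enzyme are combined for 15 min at room temperature; adding 50 nM substrate (final) starts DNA synthesis, tracked by fluorescence at 0 and 10 min against buffer-only wells.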
# POLB inh: qHTS Assay for Inhibitors of DNA Polymerase Beta; P06746; Pol beta primer extension/strand displacement, fluorescence kinetic; Potency, µM (series often up to 114 µM), without a hit: top-dose activity change, negative = inhibition, usual class: inhibitors; 340,000 compounds, 1.3% hits; AID 485314, 2010; further: on the % scale 0 is the no-effect control and ±100 the full control effect
#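 Human Pol beta at 10 nM; strand-displacement substrate 50 nM final. Compound exposure 15 min at room temperature before start, reaction 10 min at room temperature.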
# Pol iota inh: qHTS for Inhibitors of Polymerase Iota | Pol iota fluorescent replication assay, 10 min | 390,000 compounds, 1% hits | AID 588590, 2011 | Potency, µM (highest dose often 115 µM), without a hit: at the top dose activity, negative = inhibition, actives largely listed as inhibitors
#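 Fluorescent replication assay read twice, at 0 min and 10 min after adding 50 nM (final) substrate. Enzyme (10 nM) and compounds were first incubated 15 min at room temperature; enzyme-free buffer wells were negative controls.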
# FEN1 inh: qHTS Assay for the Inhibitors of Human Flap endonuclease 1 (FEN1). P39748. Recombinant FEN1 flap cleavage, fluorescence, 15 min. Potency, µM (top dose mostly 114 µM), for inactives: top-dose activity change, negative = inhibition, actives largely listed as inhibitors. 390,000 compounds, 0.35% hits. AID 588795, 2011; further: on the % scale 0 is the no-effect control and ±100 the full control effect; nearly all actives have a fitted effect of over 65% in size
#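 In this screen, 50 nM flap DNA substrate was added to 10 nM FEN1 pretreated with compound for 15 min at room temperature; cleavage was followed with reads at 0 and 15 min, and Hill fitting gave concentration–response parameters.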
# Pol eta inh: qHTS for Inhibitors of Polymerase Eta | DNA polymerase eta (Homo sapiens), Q9Y253 | recombinant Pol eta, fluorescent DNA replication assay | Potency, µM (series often up to 114 µM), for the others: top-dose activity change, negative = inhibition, usual class: inhibitors | 390,000 compounds, 1.2% hits | AID 588591, 2011; further: on the % scale 0 is the no-effect control and ±100 the full control effect
#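 Pol eta (10 nM) was preincubated with compounds for 15 min at room temperature, after which fluorescent replication substrate (50 nM final) was added to start the reaction. Fluorescence was read kinetically at 0 and 10 min.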
# * = called active by the depositor; ? = inconclusive; · = no result given; [ ] = dose if it differs, or a comment. A selection: hits, their analogues and other compounds. The true share with any hit is near 2.4%. The call rests on the fitted dose curve; in most records, active means well fitted curve in the direction sought with a large enough effect; inconclusive means small, poorly fitted or top-dose-only effect, or another doubt; inactive means no such curve, though single readings can be large; an effect the other way counts as inactive or inconclusive. Potency means the concentration at half of the fitted maximal effect.
SMILES,WRN helicase inh,POLK inh,POLB inh,Pol iota inh,FEN1 inh,Pol eta inh
CCOc1ccc(C(=O)Nc2c(C)nc(Nc3ccccc3)nc2Nc2ccccc2)cc1OCC,·,-20.1%,14.8%,70.8µM*,?,-13.7%
Cc1cc2c(c(=O)o1)C(c1ccc([N+](=O)[O-])o1)C(C#N)=C(N)O2 (centres undefined),?,79.4µM*,?,20µM*,?,-3.5%
O=C(O)c1ccc(NC(=O)c2cccc(C(=O)Nc3ccc(C(=O)O)cc3)n2)cc1,-1.6%,10.4%,0.1%,-23.2%,-0.6%,22.1%
COCCSc1nc2c(c(=O)[nH]c(=O)n2C)n1CCCc1ccccc1,7.7%,-10.5%,4.7%,13.5%,15.7%,-1.6%
CCc1ccc(NC(=O)CCc2nc3sc4c(c3c(=O)[nH]2)CCCC4)cc1,-3.8%[11.6 µM],?,·,?,-0.2%,44.7µM*
CCNc1nc(SCC(=O)Nc2ccc(Cl)c(Cl)c2)nc(N(C)C)n1,-3.5%,-2.2%,14.2%,8.9%,18.2%,-2.1%
Cc1oc2c(c1C(=O)O)C(=O)c1ccccc1C2=O,2.7%,-16.6%,3.2%,?,10.8%,-29.0%
CNC(=O)c1c[nH]n2c(=O)c(Cc3ccccc3F)c(C)nc12,-3.8%,-2.5%,?,-21.9%,14.9%,-6.9%
O=C(O)/C=C/C(=O)c1ccc(O)cc1,-4.4%[11.6 µM],-19.5%,0.3%,17.8µM*,2.2%,3.3%
CCOC(=O)C1CCN(S(=O)(=O)c2ccc3c(c2)CC(=O)N3C)CC1,5.2%,-11.8%,-3.5%,14.1µM*,-5.1%,?
COc1cc2c(cc1OC)C(c1ccccc1)=NCC2,1.6%,-6.0%,28.5%,157.1%,-3.3%,-5.7%
CC1CCCN(C(=S)SCC(=O)c2cc(Br)cc(Br)c2O)C1 (centres undefined),89.1µM*,25.1µM*,15.8µM*,22.4µM*,50.1µM*,-16.8%
CCOc1ccc(Nc2cc(C)nc3nc(Cc4ccc(Cl)cc4)nn23)cc1,·,-29.1%,?,79.4µM*,6.5%,-20.0%
COc1ccc(NC(C)=O)cc1NC(=O)CSc1nc2ncccc2[nH]1,?,-9.5%,-6.7%,2.0%,-8.6%,-14.4%
CCc1ccc(CCC(=O)Nc2ccc(C)cc2C)o1,-13.1%,-2.4%,0.0%,-5.2%,-3.8%,-5.8%
CCOc1ccc(CCN2C(=O)C(=O)N([C@@H](CC(C)C)CN3CCC[C@@H]3CN3C(=O)C(=O)NC[C@@H]3CC(C)C)C[C@@H]2Cc2ccccc2)cc1,-5.7%,·,·,·,·,·
O=c1cc(CSc2nnc(-c3cccs3)n2Cc2ccccc2)nc2sc3ccccc3n12,-9.4%,79.4µM*,10µM*,12.6µM*,-0.9%,?
Cc1ccnc(NS(=O)(=O)c2ccc(CC(C)C)cc2)c1,5.6%,-3.1%,100µM*,-22.5%,10.3%,0.6%
CN(Cc1ccccc1)C(=O)COC(=O)COc1ccc(Cl)cc1,6.9%,-9.5%,·,2.1%,-3.4%,-9.3%
COc1cc(/C=C(\C#N)C(=O)Nc2cccc(C(=O)O)c2)ccc1OCc1ccc(F)cc1,-0.1%[11.6 µM],-10.8%,44.7µM*,?,?,50.1µM*
CCOc1cc(/C=C2/C(=N)N3C(=NC2=O)SN=C3S(=O)(=O)C(C)C)ccc1OC(=O)c1ccco1,-26.3%[11.6 µM],-9.6%,-1.0%,4.2%,-8.4%,44.7µM*
C=C(CN(C)C)C(=O)c1cc(C)ccc1C,22.4µM*,-19.5%,·,?,-4.1%,?
CC(C)C[C@@H](CNCC(=O)[C@H](Cc1c[nH]c2ccccc12)NC(=O)c1[nH]cnc1C(=O)N[C@H](CN)CC(C)C)NC(=O)c1nc[nH]c1C(=O)N[C@@H](CC(=O)O)C(=O)O,-10.8%,?,·,?,1.1%,50.1µM*
Cc1ccc(-c2nnc(Nc3cccc(O)c3)c3ccccc23)cc1S(=O)(=O)NCCO,-10.9%,-23.9%,1.4%,17.1%,-21.0%,?
COc1ccc(OC)c(N(CC(=O)Nc2ccccc2)S(=O)(=O)c2ccccc2)c1,-2.3%,-22.2%,-20.0%,2.6%,-17.0%,-31.6%
SMILES,WRN helicase inh,POLK inh,POLB inh,Pol iota inh,FEN1 inh,Pol eta inh
COc1ccc(C(=O)O)c(O)c1OC,·,-20.3%[60.1 µM],·,·,·,·
COCCN(C(=S)Nc1cc(C)ccc1C)C(C)c1cccnc1 (centres undefined),-2.8%,-10.5%,16.6%,3.3%,-5.1%,-9.5%
CCOc1ccccc1-c1c2cc(O)c(=O)cc-2oc2cc(O)c(O)cc12,89.1µM*,14.1µM*,1.58µM*,·,20µM*,28.2µM*
NC(CO)C(=O)NNCc1ccc(O)c(O)c1O (centres undefined),-1.8%[11.6 µM],1.6%[60.1 µM],?,31.6µM*,20µM*,0.9%
CC1(C)C(=O)Nc2ccccc2N1C(=O)COc1ccc(S(=O)(=O)N2CCOCC2)cc1Cl,-31.4%[57.1 µM],-19.5%,25.1µM*,?,-7.4%,?
COc1ccccc1NC(=O)CCSCCC(=O)Nc1ccccc1OC,-12.6%,-22.7%,56.2µM*,-12.3%,-8.6%,?
Cc1cc(C)nc(NS(=O)(=O)c2ccc(NS(=O)(=O)c3ccc(C#N)cc3)cc2)n1,-31.4%,-3.3%,11.5%,-7.0%,5.2%,-13.1%
Cc1nc2c(C(=O)NCCc3ccccc3)c[nH]n2c(=O)c1Cc1ccccc1F,·,-24.3%,?,79.4µM*,-1.7%,3.0%
Cc1cc(SCC(=O)N/N=C/c2ccc(O)c(O)c2O)c(C)cc1Br,50.1µM*,?,?,?,39.8µM*,?
C/C(=N\NC(=O)Cn1nnc2ccccc21)c1ccco1,-11.3%,-19.2%,0.1%,3.1%,14.6%,-3.7%
O=S(=O)(Cc1cc(NCc2ccccc2)nc(-c2ccncc2)n1)c1ccccc1,2.7%,-2.5%,79.4µM*,89.3%,7.4%,-8.8%
CCC(C(=O)OCC(=O)Nc1ccc(SC(F)F)cc1)c1ccccc1 (centres undefined),-8.7%,-13.4%[60.1 µM],?,38.2%,-25.1%,-29.4%
CCCCn1c(N)c(-c2nc3ccccc3o2)c2c([N+](=O)[O-])nn(CC)c(=O)c21,-4.2%,-2.8%,13.6%,-20.8%,-4.8%,3.55µM*
